Experimental data published in PubChem BioAssay AID485275 (NMMLSC, 2010).
Hit rate of the full screen: of about 330,000 compounds, about 1,400 (0.42%) were called active.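 Rule for the calls: active = plate passing quality check with inhibition over a set limit, or well fluorescence over plate mean plus 4 SD; inactive = the rest.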 Shown is part of a subset that was picked to be rich in actives.

Test: inhibitors of Candida efflux pumps in yeast, primary screen, S. cerevisiae, Nile Red, multiplex (AID 485275);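 note: Nile Red retained in pooled yeast measured as flow cytometry median fluorescence; 0% = buffer negative control and 100% = Enniatin B positive control; higher means more Nile Red kept so more efflux inhibition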
Conditions: S. cerevisiae Candida pump triplex, at 10 µM, hits give high values

inhibition, active:
C=CCC[C@@H](Cc1ccc(F)cc1)C(=O)OC[C@H](Cc1c[nH]c2ccccc12)NC(=O)[C@@H](CC=C)CC(=O)N(CCO)Cc1ccccc1 149%
COc1ccc2sc(-c3ccccc3OC)c(-c3ccc(OCCN4CCCC4)cc3)c2c1 198%
Cc1cc(/C=N/NC(=O)CC2(C)OCCO2)c(C)n1-c1ccc(Cl)c(Cl)c1 1.6%
NNC(=O)COc1ccc(C2SCCS2)cc1 0.52%
O=C1NC(=O)C2C1C(c1ccc([N+](=O)[O-])cc1)=NN2Cc1ccccc1 (stereo not drawn) 1.09%
c1cnc(Nc2nc(-c3ccc4ccccc4c3)cs2)nc1 0.79%
CN(C)S(=O)(=O)c1cc(C(=O)Nc2ccn(C)n2)c(Cl)cc1Cl 52.3%
COc1ccccc1CSc1ncc(-c2ccc([N+](=O)[O-])cc2)[nH]1 18.3%
Cc1ccc(Cn2c(C)nc3c(c2=O)c2nc4ccccc4nc2n3Cc2ccco2)cc1 0.94%
COc1ccc(C(=O)C2CCCN(Cc3cccn3-c3ccccn3)C2)c(C)c1 (stereo not drawn) 0.98%
CC(=O)c1ccc(N2CCN(C(=O)C3CCN(S(=O)(=O)c4ccc5c(c4)CC(C)N5C(=O)C4CC4)CC3)CC2)cc1 (stereo not drawn) 40.5%
Cc1cc(C)cc(NC(=O)C(OC(=O)c2ccc(O)cc2)c2ccccc2)c1 (stereo not drawn) 0.91%

inhibition, inactive:
O=C(CNCc1ccc(F)cc1)Nc1ccccc1-c1ccccc1 -0.07%
Fc1ccccc1C(c1nnnn1Cc1ccc2c(c1)OCO2)N1CCN(Cc2ccccc2)CC1 (stereo not drawn) -0.02%
CCn1c(SCc2ccccc2)nc2cc(OC)c(OC)cc2c1=O -0.05%
COc1cccc(CNC(=O)C(=O)NCCC2CCCCN2S(=O)(=O)c2ccc(C)cc2)c1 (stereo not drawn) 0.03%
Cc1c(C(=O)NCCN2C(=O)S/C(=C\c3cccs3)C2=O)cccc1[N+](=O)[O-] 0.33%
COc1ccc(/C=C(\C#N)c2c[nH]c3ccccc23)cc1 0.35%
CSCCC(NC(=O)COc1ccccc1)C(=O)OCCOc1ccc(F)cc1 (stereo not drawn) 0.07%
CC(=O)N1c2ccc(S(=O)(=O)N3CCC(C(=O)N4CCN(c5ccccc5)CC4)CC3)cc2CC1C (stereo not drawn) -0.03%
O=C(c1ccc(Cl)nc1)N1CCN(S(=O)(=O)c2ccc3c(c2)OCCO3)CC1 -0.06%
COc1ccccc1-c1sc2ccccc2c1-c1ccc(Br)nc1 -0.34%
COc1ccc(S(=O)(=O)N2CCCCCC2)cc1C(=O)N(C)Cc1cccc(OC)c1OC 0.1%
Cc1cccc(CCNC(=O)Cn2ncc3c([nH]c4ccc(C)cc43)c2=O)c1 0.33%
O=c1oc2ccccc2c(NC2CCCCC2)c1NS(=O)(=O)c1ccc(Cl)cc1 -0.01%
O=C(c1ccc(F)cc1)N1CCC(n2nnc3ccccc32)CC1 -0.14%
Cc1ccc(N2CCN(c3ccc(C)cc3)C2c2ccccn2)cc1 0.22%
CCOC(=O)C1CCN(C(=O)CN2C(=O)NC(C)(c3ccc4cc(OC)ccc4c3)C2=O)CC1 (stereo not drawn) -0.03%
C/C(N)=C(/C#N)C(=O)COC(=O)c1cc(-c2ccc(C)cc2)nc2ccccc12 -0.3%
O=C(NCCCCc1ccccc1)C1CC(c2ccc([N+](=O)[O-])cc2)=NO1 (stereo not drawn) 0.02%
Cc1cc(C(=O)NC2CC(C)(C)Cc3c2cnn3-c2ccccc2)n[nH]1 (stereo not drawn) 0.03%
COCC(C)NC(=O)c1ccc(-n2nc(C(F)(F)F)cc2-c2cccs2)cc1 (stereo not drawn) -0.07%
COc1ccccc1/C=N/N1CCN(Cc2ccccc2Cl)CC1 -0.11%
C/C(N)=C(/C#N)C(=O)COC(=O)c1cc(-c2ccccc2)nc2ccc(Br)cc12 0.06%
COc1ccc(C2(C)NC(=O)N(CC(=O)c3ccc4c(c3)OCO4)C2=O)cc1 (stereo not drawn) 0.11%
O=C(Cn1c(-c2cscn2)nc2ccccc21)Nc1ccc(Cl)cc1 -0.15%
CC(C)c1nnc(NC(=O)C2CCCN2S(=O)(=O)c2ccc(Cl)cc2)s1 (stereo not drawn) -0.16%
CC1CC(C)CN(CCCNC(=O)Cn2ncc3c([nH]c4ccccc43)c2=O)C1 (stereo not drawn) 0.29%
CCn1cc(C(=O)N2CC(C)CC(C)C2)c(=O)c2cc(S(=O)(=O)N3CCCC3)ccc21 (stereo not drawn) 0.08%
O=C(NCCC1CCCCN1S(=O)(=O)c1cccs1)C(=O)Nc1ccc(F)cc1F (stereo not drawn) 0.02%
Cc1cccc(N2CCN(C(=O)CCS(=O)(=O)c3ccc4c(c3)NC(=O)C(C)S4)CC2)c1C (stereo not drawn) -0.07%
Cn1c(=O)c2c(nc(N3CCCCCC3)n2CC(O)COc2ccc(Cl)cc2)n(C)c1=O (stereo not drawn) 0.11%
O=C1CC2(CCN(C(=O)COc3ccc(F)cc3)CC2)Oc2ccccc21 -0.44%
Cc1ccc(C(=O)Nc2ccccc2-c2ccccc2)cc1S(=O)(=O)Nc1ccccc1 0.01%
Cc1ccc(CS(=O)(=O)CCC(=O)NCc2ccc(F)cc2)cc1 0.01%
COc1c(C(C)C)oc2cc3oc(=O)ccc3cc12 0%
COc1cc(OC)cc(-c2sc3ccc(OC)cc3c2-c2ccc3cc[nH]c3c2)c1 -0.09%
COc1ccc(C(=O)NC(=S)Nc2ccccc2N2CCN(S(C)(=O)=O)CC2)cc1OC 0.06%
O=C(NCCc1ccccn1)c1cc(-c2ccc(Cl)cc2)nc2ccccc12 0.18%
O=C(CNC(=O)c1ccccc1)NCC(=O)OCc1ccc(Cl)cc1 0.03%
O=C(NC1CCCC1)C(=O)c1c[nH]c2ccccc12 -0.55%
Cc1ccccc1NC(=O)CSC(=O)c1ccccc1 -0.08%
CC1CC(=NNC(=O)C2COc3ccccc3O2)CC(C)(C)C1 (stereo not drawn) -0.31%
CCOc1ccccc1C1NC(=O)NC(C)=C1C(=O)OCc1ccco1 (stereo not drawn) 0.02%
CC[C@]1(C(=O)OC)[C@H]2C(=O)N(Cc3ccccc3)C(=O)[C@H]2[C@H]2CN=C(SCc3ccc(Cl)cc3)N21 0.03%
CC(=O)N1CCN(CC(C)(C)NS(=O)(=O)c2ccc(C)cc2)CC1 0.16%
O=C(NCc1ccc2c(c1)OCO2)C(=O)NCC1OCCN1S(=O)(=O)c1ccc(F)cc1 (stereo not drawn) 0.25%
COCCNC(=O)c1ccc2c(c1)ncn2-c1ccc(C)c(Cl)c1 0.09%
